Screens (PubChem)
HCV inh: qHTS Assay for Inhibitors of Hepatitis C Virus (HCV); Huh7.5.1 HCVcc-Cre infection, luciferase reporter, 44 h; Potency, µM (series often up to 41.8 µM), for inactives: at the top dose activity change, negative = inhibition, actives largely listed as inhibitors; actives 3.4% (n = 340,000); AID 651820, 2012; active = well fitted inhibition curve with a large enough effect; inconclusive = small, poorly fitted or top-dose-only effect, or another doubt; inactive = no such curve, though single readings can be large or run the other way
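A cell-based infection assay in which seeded cells (1,000 per well) receive test compound after 4 h, are inoculated with HCVcc-Cre at approximately 0.5 moi, and are incubated 44 h before luminescence detection.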
MARV entry inh: qHTS for inhibitors of binding or entry into cells for Marburg Virus | AID 540276, 2011 | actives 1.8% (n = 300,000) | Potency, µM (titrated, usually from 37.8 µM), for inactives: top-dose activity change, negative = inhibition, actives largely listed as inhibitors | Marburg virus pseudotyped entry inhibition, cell reporter; calls by dose curve; tested in HEK293 cells
LASV entry inh: qHTS for Inhibitors of binding or entry into cells for Lassa Virus; Potency, µM (doses to about 37.9 µM), for the others: at the highest dose activity change, negative = inhibition, actives largely listed as inhibitors; actives 1.2% (n = 300,000); Lassa virus pseudotype entry inhibition, cell reporter; calls by dose curve; tested in HEK293 cells; note: nearly all actives have a fitted effect of over 50% in size
Vaccinia mCherry: qHTS for Stage-Specific Inhibitors of Vaccinia Orthopoxvirus: mCherry Reporter Primary qHTS; Potency, µM (doses to about 36.5 µM), for the others: at the highest dose activity change, negative = inhibition, usual class: inhibitors; Vaccinia virus mCherry reporter infection, fluorescence; actives 0.63% (n = 310,000); AID 720579, 2013; calls by dose curve; tested in A549 cells; note: nearly all actives have a fitted effect of over 35% in size
FMDV antiviral: High Throughput Screening for Foot and Mouth Disease Virus Antivirals | Potency, µM (titrated, usually from 57.9 µM), for the others: at the top dose activity change, negative = inhibition, hits mostly inhibitors | actives 1.2% (n = 410,000) | FMDV antiviral cell-based qHTS; calls by dose curve; tested in HEK293T cells; note: read-out not given here; nearly all actives have a fitted effect of over 45% in size
VACV Venus inh: qHTS for Stage-Specific Inhibitors of Vaccinia Orthopoxvirus: Venus Reporter Primary qHTS | Vaccinia virus Venus reporter expression, fluorescence | Potency, µM (series often up to 36.5 µM), inactives show at the highest dose activity change, negative = inhibition, hits mostly inhibitors | actives 0.46% (n = 330,000) | AID 720580, 2013; calls by dose curve; tested in A549 cells; note: nearly all actives have a fitted effect of over 30% in size
Numbers without * were called inactive; i = inactive; ? = inconclusive; / = no result given; + = active, no number; [ ] = remark or other dose. Hits are enriched below; roughly 5.3% of the tested compounds scored in any of these assays. % is set by controls: 0 for no effect and ±100 for the full control effect; potency is the fitted concentration of half-maximal effect.

SMILES | HCV inh | MARV entry inh | LASV entry inh | Vaccinia mCherry | FMDV antiviral | VACV Venus inh
C#CC(=O)N(c1ccc(OC)cc1OC)C(C(=O)NC1CCCC1)c1cccs1 (centres undefined) | 1.3µM* | ? | ? | 10µM* | ? | 10µM*
CCS(=O)(=O)N1CCc2cc(C(=O)N3CCN(c4ccccc4)CC3)ccc21 | / | -2%[46.1 µM] | 27%[46.1 µM] | -20% | -7% | -7%
Cc1ccc(NC(=O)CCS(=O)(=O)c2ccc3c(c2)oc(=O)n3C)c(Br)c1 | / | / | 8%[46.1 µM] | -20% | -20% | -8%
COC(=O)c1ccc(-c2nc3cc(Cl)c(N)cc3s2)cc1 | 0% | 0.5µM* | ? | -27% | 10µM* | -11%
CC(Oc1ccccc1)C(=O)Nc1nc(-c2ccncc2)cs1 (centres undefined) | 3% | / | / | / | -1% | /
Cc1ccccc1-c1nc(-c2ccccn2)no1 | 5% | ? | 1.3µM* | 0% | 6.3µM* | 9%
COc1ccc2cc3c(N)c(C(=O)N4CCCC4)sc3nc2c1 | ? | ? | ? | / | -11% | -4%
CN(Cc1cccs1)C(=O)c1ccc(S(=O)(=O)N2CCCCC2)cc1 | -2% | / | / | / | -16% | /
CN1CCN(c2ccccc2NC(=O)c2ccc(-c3cccc(Cl)c3)o2)CC1 | ? | 13µM* | -24% | ? | ? | ?
CC(=O)Oc1ccc2ccc3ccc(C(C)=O)cc3c2c1 | 13µM* | 30%[46.1 µM] | 20%[46.1 µM] | ? | 6% | -9%
CCOc1cc(/C=N/NC(=O)CN2CCOCC2)ccc1OCc1ccccc1 | ? | -16% | 5% | -4% | -27% | -17%
COC(=O)C1OC(=O)C2OC23[C@]2(C)C(O)CC4C(C)(C)C(OC(C)=O)CC(OC(C)=O)[C@@]4(C)C2CC[C@@]13C (some centres undefined) | / | / | / | -9% | -9% | -7%
C=Cc1cc(OC)c2c(c1)c(=O)oc1c2cc(OC)c2c(O)ccc(C3OC(C)C(O)C(C)(O)C3O)c21 (centres undefined) | 1µM* | ? | 0.4µM* | ? | ? | 1µM*
Oc1cccc2ccc(/C=C/c3cccs3)nc12 | ? | ? | ? | / | -9% | /
COc1ccc(C(=O)Cn2c(C)nc([N+](=O)[O-])c2Br)cc1 | ? | -1% | -11% | 3.5µM* | ? | 7.9µM*
CO/N=C/C(C#N)=C/c1cc(C(=O)c2ccccc2)cn1C | 10µM* | ? | ? | -20% | -3% | -9%
COc1ccc2c(c1)OC(C)CN(CCNC(=O)c1ccc(-n3cccn3)cc1)C2 (centres undefined) | / | / | / | -26% | 0% | -11%
COc1cccc(C(=O)NCCS(=O)(=O)N2CCc3ccccc3C2)c1 | 3% | 20% | -12% | 0% | -12% | -9%
COc1ccc(CC(N)c2csc(NC(=O)Nc3cccc(C(F)(F)F)c3)n2)cc1 (centres undefined) | / | / | / | ? | -15% | 14µM*
Cc1ccccc1Nc1oc(-c2ccccc2)nc1C=Cc1ccccc1 | / | -21%[14.2 µM] | / | / | / | /
C[C@@H]1CC[C@H]2C(=O)N(Cc3cccc([N+](=O)[O-])c3)C[C@H](O)CN2[C@@H]1c1cccc(Br)c1 | / | -10%[14.2 µM] | 7%[14.3 µM] | / | / | /
COC(=O)CC=C1c2ccccc2[C@@H](NC(=O)OC)[C@@H]1C | / | 20%[14.2 µM] | / | / | / | /
CCOc1cc2[nH]c(=S)n(Cc3ccc(C(=O)NCCN(CC)CC)cc3)c(=O)c2cc1OCC | ? | 10µM* | 10%[46.1 µM] | i | 8% | -12%
COc1ccc(N2CCN(C(=O)c3ccc4c(=O)n(CCc5ccc(OC)c(OC)c5)c(=O)[nH]c4c3)CC2)cc1 | 11µM* | 11µM* | -26% | -22% | 28µM* | -14%
O=C(CNc1cc(S(=O)(=O)N2CCOCC2)ccc1NCC1CCCO1)Nc1cccc(F)c1 (centres undefined) | 10% | ? | 2% | -14% | 26% | -9%
SMILES | HCV inh | MARV entry inh | LASV entry inh | Vaccinia mCherry | FMDV antiviral | VACV Venus inh
Oc1ccc(C2NCc3ccccc3-n3cccc32)cc1Cl (centres undefined) | 16% | ? | 13% | -10% | 0% | -29%
O=[N+]([O-])/C=C\c1ccc(N2CCOCC2)cc1 | ? | / | / | / | 18µM* | /
C=CCN1C(=O)/C(=C/c2ccc(Br)s2)C(=O)NC1=S | 11% | / | / | / | 32µM* | /
Cc1ccc(NC(=O)CN2C(=O)COc3ccc(S(=O)(=O)N4CCCCCC4)cc32)cc1C | / | / | 1%[46.1 µM] | -4% | 6% | -21%
CN(c1ccccc1)c1ccc(/C=N/NC(=O)CC#N)cc1 | ? | 13µM* | 15µM* | -3% | 2% | -6%
Cc1noc(C)c1CSc1nc2[nH]ncc2c(=O)n1-c1ccccc1 | -5% | ? | 4µM* | ? | 17% | ?
CCOC(=O)c1cnc(Nc2nc3ccccc3o2)nc1C | -9% | 4.1µM* | 1.3µM* | / | ? | /
COc1ccccc1N1CCN(C(=O)/C=C/c2c(Cl)nc3ccccn23)CC1 | 11µM* | ? | ? | i | ? | -22%
Cc1cccc(OCC(=O)Nc2ccc(O)c(-c3nc4ccccc4o3)c2)c1 | / | / | / | 0% | / | -13%
CC(=O)N1CCc2c(sc3c2c(=O)n(CCc2ccccc2)c(=O)n3Cc2ccc(F)cc2)C1 | / | ? | / | -12% | ? | -1%
CCOC(=O)c1sc(Nc2ccccc2Cl)nc1C | ? | / | / | / | 52% | /
COC1=C[C@H](C(=O)NCc2ccc(OC)cc2)C(C)C(c2ccccc2)CC1=O (some centres undefined) | / | 3%[14.2 µM] | / | / | / | /
COc1ccc(NC(=O)c2ccc(-n3nc(C)cc3C)cc2)cc1OC | 7.1µM* | -1% | 0% | / | 3% | -10%
Cc1ccc(NC(=O)c2ccc(C)c(S(=O)(=O)N3CCCCCC3)c2)cc1 | / | / | ? | -1% | -18% | -13%
CCOc1ccccc1NC(=O)COC(=O)/C=C/c1ccc(OC)c(OC)c1 | ? | ? | -22% | -18% | 18µM* | -16%
CCOC(=O)c1c(C)c(C)n(Cc2ccc(OC)c(OC)c2)c1C | ? | ? | -23% | -13% | ? | -25%
O=C(NCCCN1CCOCC1)c1cc(-c2ccc(Cl)c(Cl)c2)on1 | 13µM* | 2%[46.1 µM] | 4%[46.1 µM] | -16% | 9% | -6%
COc1cccc(NC(=O)CSc2nc3ccccc3c(=O)n2C)c1 | 22µM* | / | / | / | 0% | /
CC(C)=CC(=O)OCc1csc(CC(=O)Nc2ccccc2C)n1 | -6% | -22%[46.1 µM] | 14%[46.1 µM] | -17% | 32% | -13%
COc1cccc(/C=C/C(=O)OCC(=O)c2c[nH]c3ccccc23)c1OC | ? | 2% | 12% | -14% | 25µM* | -10%
COc1ccc(C2/C=C\CN(C(=O)CC(C)C)CC(=O)N2Cc2ccc(F)cc2)cc1 (centres undefined) | 16% | / | / | -20% | 21% | -10%
CCc1nnc(SCC(=O)Nc2ccc(Cl)cc2F)c2cc3occc3n12 | / | / | ? | -5% | ? | 4%
CN1C(=O)/C(=C/c2ccc(C(F)(F)F)cc2)Sc2ccc(C(=O)N3CCN(c4ccccn4)CC3)cc21 | 14µM* | ? | 21%[46.1 µM] | -30% | -3% | -28%
